Compound activity from PubChem.
DAX1 inh-1: inhibitors of human orphan nuclear receptor DAX1 (NR0B1). HEK293 Gal4-DAX1 luciferase reporter, luminescence. 0.99% of 340,000 active. P51843. inhibition, % at 6.75 µM;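 active = inhibition above the mean over all tested compounds plus 3 SD, cut at about 4.2% in these data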;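 note: 0% = DAX1-transfected cells with DMSO and 100% = empty-vector control cells with DMSO; inhibition shows as a rise in luminescence from relieved DAX1 repression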
Target sequence (P51843 207-470 limits assumed): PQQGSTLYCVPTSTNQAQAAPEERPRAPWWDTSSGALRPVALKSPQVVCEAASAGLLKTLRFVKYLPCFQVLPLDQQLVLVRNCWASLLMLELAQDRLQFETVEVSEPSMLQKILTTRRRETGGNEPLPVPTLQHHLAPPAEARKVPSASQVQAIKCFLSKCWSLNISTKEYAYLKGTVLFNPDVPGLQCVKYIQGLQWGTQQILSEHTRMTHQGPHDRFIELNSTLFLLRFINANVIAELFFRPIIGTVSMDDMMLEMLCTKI
FXN GAA850 act: increases GAA850 frataxin promoter reporter activity. HEK293 lucGAA850 FXN promoter luciferase reporter, 24 h; percent of 10 µM SAHA response. activation, % at 6 µM. 0.56% of 360,000 active. AID 540364;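 active = activation above the average of all compounds screened plus 3 SD, cutoff fixed separately per campaign, cut at about 7.5% in these data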;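 note: 0% = DMSO wells and 100% = 10 µM SAHA wells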
hgDAF12 agonist: agonists of H. glycines DAF-12 nuclear receptor | activation, % at 6.8 µM | AID 687014 | HEK293 GAL4-hgDAF12 UAS-luciferase reporter, agonist luminescence; normalized to butyrate control | 1.8% of 370,000 active;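 active = activation above a cutoff set at the mean of all screened compounds plus 3 SD, cut at about 10% in these data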;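 note: 0% = DMSO wells and 100% = sodium butyrate wells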
hcDAF12 agonist: H. contortus DAF-12 activation, primary screen. HEK293 hcDAF-12 lit1-tk-luc reporter, luminescence; 0% DMSO, 100% Δ7-dafachronic acid. activation, % at 6.8 µM. 1.4% of 370,000 active. AID 652067;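 active = activation above the mean of all tested compounds plus 3 SD, cut at about 5.5% in these data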;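 note: 100% = response to 3 µM Δ7-dafachronic acid high control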
DAX1 inh-2: DAX1 (NR0B1) inhibition, primary screen | HEK293T StAR-luciferase reporter, SF-1/DAX-1 repression relief | inhibition, % at 6.8 µM | 1.1% of 370,000 active;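 active = inhibition above the mean over all tested compounds plus 3 SD, cut at about 3.6% in these data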;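 note: 0% = DAX-1 cells with DMSO and 100% = cells lacking DAX-1 with DMSO; higher inhibition means more luminescence from relief of DAX-1 repression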
ssDAF-12 act: activates DAF-12 receptor from parasite S. stercoralis. HEK293 ssDAF-12/GRIP1 lit1-tk-luc reporter, luminescence; % of 3 µM dafachronic acid response. activation, % at 6.8 µM. 1% of 370,000 active. AID 652126;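 active = activation above the mean over all tested compounds plus 3 SD, cut at about 0.9% in these data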;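 note: 0% = DMSO-only wells and 100% = 3 µM delta7-dafachronic acid wells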
DAX1 conf: NR0B1 (human) inhibition, confirmation | HEK293T StAR-promoter luciferase reporter, SF-1/DAX-1 repression | inhibition, % at 6.8 µM | shares compounds with DAX1 inh-2 | 87% of 2,400 active | AID 652134;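 active = inhibition above the average of every tested compound plus 3 SD, cut at about 3.8% in these data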;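 note: 0% = DAX-1 cells with DMSO and 100% = no DAX-1 control cells with DMSO; active compounds raise luminescence by relieving repression of the StAR reporter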
Target sequence (P51843 whole entry, looked up): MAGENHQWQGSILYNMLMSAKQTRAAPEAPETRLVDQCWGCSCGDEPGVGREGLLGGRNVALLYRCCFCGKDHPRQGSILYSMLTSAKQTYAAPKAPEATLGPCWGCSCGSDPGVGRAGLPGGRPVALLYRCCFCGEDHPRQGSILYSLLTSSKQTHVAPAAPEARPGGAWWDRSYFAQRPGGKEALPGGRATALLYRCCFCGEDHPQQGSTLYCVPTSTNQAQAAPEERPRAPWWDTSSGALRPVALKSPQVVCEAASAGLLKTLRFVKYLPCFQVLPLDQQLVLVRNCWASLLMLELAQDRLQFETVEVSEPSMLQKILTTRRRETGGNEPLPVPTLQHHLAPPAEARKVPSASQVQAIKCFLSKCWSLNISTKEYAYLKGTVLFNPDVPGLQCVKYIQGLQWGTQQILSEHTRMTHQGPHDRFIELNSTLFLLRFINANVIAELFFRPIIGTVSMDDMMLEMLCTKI
SF1 mutant ctr: counter-screen for DAX1 inhibitors: nonselective inhibitors with SF-1 AF2 mutant; shares compounds with DAX1 inh-2; HEK293 StAR-luciferase, luminescence; inhibition, % at 6.8 µM; 78% of 2,400 active; AID 652136;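 active = inhibition above the mean of all tested compounds plus 3 SD, cut at about 3% in these data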;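 note: 0% = DAX-1 transfected cells with DMSO and 100% = cells without DAX-1 with DMSO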
* marks the source's active call; other numbers are inactive results. Rows were chosen to be rich in hits. Some 4.5% of all compounds tested hit in one or more screens of this group.

What do the screens show for `CCOC(=O)C1=NN(c2ccccc2)C2=NC(C)=C(C(=O)OC)C(c3cccs3)N12` (stereo unspecified)?
DAX1 inh-1: 0; FXN GAA850 act: 1; hgDAF12 agonist: 0; hcDAF12 agonist: 1; DAX1 inh-2: 0; ssDAF-12 act: -1

How did Cc1ccc(N=C/C(C(=O)C(F)(F)F)=C(\O)c2cccs2)cc1 do in these assays?
DAX1 inh-1: -3; FXN GAA850 act: -5; hgDAF12 agonist: 5; hcDAF12 agonist: 6.5*; DAX1 inh-2: 4.5*; ssDAF-12 act: 0; DAX1 conf: 18*; SF1 mutant ctr: 6.2*

How did CCC(C)(C)C1CCC(=NNC(=O)c2ccoc2C)CC1 (stereo unspecified) do in these assays?
DAX1 inh-1: 1; FXN GAA850 act: 5; hgDAF12 agonist: 18*; hcDAF12 agonist: 3; DAX1 inh-2: 4.7*; ssDAF-12 act: 0; DAX1 conf: 2; SF1 mutant ctr: 3.1*

Results for Cc1ccsc1C(=O)NCCc1c[nH]c2ccccc12 ?
DAX1 inh-1: 2; FXN GAA850 act: 2; hgDAF12 agonist: 8; hcDAF12 agonist: 1; DAX1 inh-2: 4.6*; ssDAF-12 act: 1; DAX1 conf: 5.9*; SF1 mutant ctr: 2.9*

How did Cc1nnc(NC(=O)CN2CCN(Cc3ccc(F)cc3Cl)CC2)s1 do in these assays?
DAX1 inh-1: 0; FXN GAA850 act: 1; hgDAF12 agonist: -2; hcDAF12 agonist: -2; DAX1 inh-2: 0; ssDAF-12 act: -1

What do the screens show for `COc1ccc(CCNC(=O)CO/N=C/c2cc3c(cc2Br)OCO3)cc1OC`?
DAX1 inh-1: -1; FXN GAA850 act: -2; hgDAF12 agonist: 0; hcDAF12 agonist: -3; DAX1 inh-2: 1; ssDAF-12 act: -2

Results for Cc1nc(N)sc1-c1csc(Nc2ccccn2)n1 ?
DAX1 inh-1: 3; FXN GAA850 act: 2; hgDAF12 agonist: 0; hcDAF12 agonist: 4; DAX1 inh-2: 0; ssDAF-12 act: 0

Results for CCOC(=O)C1CCN(C2=NC(=O)/C(=C/c3ccc(Cl)cc3)S2)CC1 ?
DAX1 inh-1: -1; FXN GAA850 act: 0; hgDAF12 agonist: 0; hcDAF12 agonist: -2; DAX1 inh-2: 0; ssDAF-12 act: -1

How did COc1cc(C)ccc1OCc1cc(C(=O)NCc2ccncc2)no1 do in these assays?
DAX1 inh-1: 1; FXN GAA850 act: 3; hgDAF12 agonist: 11*; hcDAF12 agonist: 2; DAX1 inh-2: 4.7*; ssDAF-12 act: 0; DAX1 conf: 5.3*; SF1 mutant ctr: 3.0*

How did O=C(NCCc1ccccc1)C1=COCCO1 do in these assays?
DAX1 inh-1: 1; FXN GAA850 act: 3; hgDAF12 agonist: 8; hcDAF12 agonist: 4; DAX1 inh-2: 7.8*; ssDAF-12 act: -1; DAX1 conf: 8.7*; SF1 mutant ctr: 6.5*

Results for COc1ccc(OC(F)(F)F)cc1CC1(C)C(=O)Nc2cccc(Cl)c21 (stereo unspecified) ?
FXN GAA850 act: 3; hgDAF12 agonist: 0; hcDAF12 agonist: -3; DAX1 inh-2: 0; ssDAF-12 act: -1

How did Nc1nc2ccccc2n1S(=O)(=O)c1ccccc1 do in these assays?
FXN GAA850 act: 2; hgDAF12 agonist: -1; hcDAF12 agonist: -1; DAX1 inh-2: 4.8*; ssDAF-12 act: -1; DAX1 conf: 2; SF1 mutant ctr: 1

Results for COc1ccccc1CN1CCc2c([nH]c3ccccc23)C1 ?
DAX1 inh-1: 1; FXN GAA850 act: 0; hgDAF12 agonist: -1; hcDAF12 agonist: 3; DAX1 inh-2: 0; ssDAF-12 act: -1

Results for COc1ccccc1Cn1c(C(C)C)nc2ccccc21 ?
DAX1 inh-1: 0; FXN GAA850 act: 0; hgDAF12 agonist: -2; hcDAF12 agonist: -2; DAX1 inh-2: 0; ssDAF-12 act: -2

Results for CCOC(=O)[C@]12CCCC=C1N(Cc1ccc(OC)cc1)C(=O)[C@@H]2CC(=O)N1CCC(c2ccccc2)CC1 ?
hgDAF12 agonist: 3; hcDAF12 agonist: -4; DAX1 inh-2: -2; ssDAF-12 act: -2

Results for CCc1noc(C)c1C(=O)NCCc1ccccc1 ?
DAX1 inh-1: 0; FXN GAA850 act: 5; hgDAF12 agonist: 6; hcDAF12 agonist: 4; DAX1 inh-2: 5.3*; ssDAF-12 act: 0; DAX1 conf: 6.1*; SF1 mutant ctr: 4.8*

Results for c1ccc(-c2ccc3c(n2)CCCN3Cc2ccccn2)cc1 ?
hgDAF12 agonist: 8; hcDAF12 agonist: 3; DAX1 inh-2: 1; ssDAF-12 act: 0

What do the screens show for `O=C(/C=C/c1ccc2c(c1)OCO2)Nc1cccnc1`?
DAX1 inh-1: 4; FXN GAA850 act: 7; hgDAF12 agonist: 11*; hcDAF12 agonist: 3; DAX1 inh-2: 11*; ssDAF-12 act: -1; DAX1 conf: 14*; SF1 mutant ctr: 4.5*

What do the screens show for `CNc1cc(-c2cnn(CC(C)C)c2)ncn1`?
FXN GAA850 act: 3; hgDAF12 agonist: 10; hcDAF12 agonist: 2; DAX1 inh-2: 3; ssDAF-12 act: -1

What do the screens show for `O=C(N/N=C/c1ccc2cccnc2c1)c1ccco1`?
DAX1 inh-1: 1; FXN GAA850 act: 3; hgDAF12 agonist: 12*; hcDAF12 agonist: 3; DAX1 inh-2: 5.0*; ssDAF-12 act: 0; DAX1 conf: 14*; SF1 mutant ctr: 7.2*

What do the screens show for `COC(=O)[C@]12C[C@H](CC(=O)NCc3ccc(OC)c(OC)c3)C(=O)N(Cc3ccco3)C1=C[C@H](C(C)(C)C)O[C@@H]2C`?
hgDAF12 agonist: 0; hcDAF12 agonist: -1; DAX1 inh-2: 0; ssDAF-12 act: -1

Results for COc1ccc(C)c2sc(N(CCCN(C)C)C(=O)c3ccc(S(=O)(=O)N4CCc5ccccc5C4)cc3)nc12 ?
DAX1 inh-1: 1; FXN GAA850 act: -7; hgDAF12 agonist: 4; hcDAF12 agonist: 1; DAX1 inh-2: 5.2*; ssDAF-12 act: -1; DAX1 conf: -1; SF1 mutant ctr: -2

What do the screens show for `COc1cc([C@@H]2c3cc4c(cc3[C@H](O)[C@H]3COC(=O)[C@H]23)OCO4)cc(OC)c1OC`?
DAX1 inh-1: 0; FXN GAA850 act: -3; hgDAF12 agonist: -4; hcDAF12 agonist: 0; DAX1 inh-2: 12*; ssDAF-12 act: 0; DAX1 conf: 15*; SF1 mutant ctr: -5

What do the screens show for `COc1ccc(-c2oc3cc(O)c(OC)c(O)c3c(=O)c2OC)cc1O`?
DAX1 inh-1: -1; FXN GAA850 act: -3; hgDAF12 agonist: -3; hcDAF12 agonist: 2; DAX1 inh-2: 7.9*; ssDAF-12 act: 1; DAX1 conf: 16*; SF1 mutant ctr: -9
